Test results: the supplement of paper PMC10849652
The full data set covers some 7,900 targets. This sample favours those with a hit. About 0.6% of all pairs of compound and target were hits. A number with no mark means an inactive call.

Assays:
Test in all cases: log2 fold change, soluble protein after heating vs DMSO (PISA); higher = thermal stabilisation; K562 cells, 10 uM, 30 min; active = over 0.2 and 3.5 SD of the protein, either way, in both replicates (recomputed)
erlotinib = compound: C#Cc1cccc(Nc2ncnc3cc(OCCOC)c(OCCOC)cc23)c1 [erlotinib]
How it was run: (§1)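 For each measurement, 10 μM compound was applied for 30 min to K562 cells at 2×10^6 cells/mL. Aliquots were heated for 3 min across 48°C-58°C, pooled, and extracted in PBS with 0.5% NP-40 at 4°C; the supernatant after 21,000xg for 90 min was soluble protein. This was quantified by TMTpro 16plex LC-MS/MS with channel sums equalised, and thermal stability was reported relative to control samples from duplicates, on a log2 fold-change scale.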

[1] = compound: C/C(=N\NC(=O)C1=CC(=CC=C1)S(=O)(=O)N2CCOCC2)/C3=C(C=CC(=C3)Cl)O
How it was run: as §1

[2] = compound: C1=CC(=C(C=C1Cl)C2=NC3=NC=CN=C3C(=N2)NC4=CC=NC=C4)F
How it was run: as §1

[3] = compound: C1=CC(=CC=C1C2=NC3=C(N2)C=C(C=C3)C(=O)N)OC4=CC=C(C=C4)Cl
How it was run: as §1

[4] = compound: C1=CC2=C(C=CC(=C2)/C=C\3/C(=O)NC(=NCC4=CC=CS4)S3)N=C1
How it was run: as §1

[5] = compound: C1=CC2=NC=CN=C2C=C1/C=C/3\C(=O)NC(=O)S3
How it was run: as §1

[6] = compound: C1=CC=C(C=C1)C2=NC(=C(N2)C3=CC=NC=C3)C4=CC(=C(C=C4)Cl)O
How it was run: as §1

[7] = compound: C1=CC=C2C(=C1)C3=NNC4=CC=CC(=C43)C2=O
How it was run: as §1

[8] = compound: C1CCN(C1)C(=O)NC2=CC=CC(=C2)NC3=NC=C(C(=N3)NCCC4=CN=CN4)Br
How it was run: as §1

[9] = compound: C1CN(CCC1(CC2=CC=C(C=C2)Cl)N)C3=NC=NC4=C3C=CN4
How it was run: as §1

IRAK-1-4 Inhibitor I = compound: C1COCCN1CCN2C3=CC=CC=C3N=C2NC(=O)C4=CC(=CC=C4)[N+](=O)[O-] [IRAK-1-4 Inhibitor I]
How it was run: as §1

ibrutinib = compound: C=CC(=O)N1CCC[C@@H](n2nc(-c3ccc(Oc4ccccc4)cc3)c3c(N)ncnc32)C1 [ibrutinib]
How it was run: as §1

[10] = compound: CC(=O)c1cnc2ccc(-c3cc(Cl)c(O)c(Cl)c3)nc2c1N[C@H]1CC[C@H](CN(C)C)CC1
How it was run: as §1

ralimetinib = compound: CC(C)(C)Cn1c(N)nc2ccc(-c3[nH]c(C(C)(C)C)nc3-c3ccc(F)cc3)nc21 [ralimetinib]
How it was run: as §1

[11] = compound: CC(C)(O)CC(=O)NCCn1ccc2ncnc(Nc3ccc(Oc4cccc(C(F)(F)F)c4)c(Cl)c3)c21
How it was run: as §1

[12] = compound: CC(C)C1=C2N=C(C=C(N2N=C1)NCC3=CC=CC=C3)NCCCCCCN
How it was run: as §1

[13] = compound: CC(C)C[C@@H](C=O)NC(=O)[C@H](CC(C)C)NC(=O)[C@H](CC(C)C)NC(=O)OCc1ccccc1
How it was run: as §1

pinometostat = compound: CC(C)N(C[C@H]1O[C@@H](n2cnc3c(N)ncnc32)[C@H](O)[C@@H]1O)[C@H]1C[C@@H](CCc2nc3cc(C(C)(C)C)ccc3[nH]2)C1 [pinometostat]
How it was run: as §1

[14] = compound: CC1=C(C(CC(=O)N1)C2=CC=C(C=C2)C(F)(F)F)C(=O)NC3=C(C=C4C(=C3)C=NN4)F
How it was run: as §1

[15] = compound: CC1=C(C2=C(C=C1)C(=O)C3=CC=CC=C3N2CCCN)C
How it was run: as §1

Sequence of UniProt Q562R1 (Q562R1 whole entry, looked up): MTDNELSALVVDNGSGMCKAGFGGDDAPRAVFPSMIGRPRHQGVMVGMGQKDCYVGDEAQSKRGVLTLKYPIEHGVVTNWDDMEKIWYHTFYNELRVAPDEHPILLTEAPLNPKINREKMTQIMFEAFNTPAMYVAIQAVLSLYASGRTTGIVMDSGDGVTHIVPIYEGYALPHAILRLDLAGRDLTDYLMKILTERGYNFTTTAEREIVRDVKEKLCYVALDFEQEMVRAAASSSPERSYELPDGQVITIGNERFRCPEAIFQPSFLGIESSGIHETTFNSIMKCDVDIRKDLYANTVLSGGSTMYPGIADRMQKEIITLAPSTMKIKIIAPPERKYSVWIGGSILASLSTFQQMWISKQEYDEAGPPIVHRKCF
Sequence of UniProt Q8IUR7 (Q8IUR7 whole entry, looked up): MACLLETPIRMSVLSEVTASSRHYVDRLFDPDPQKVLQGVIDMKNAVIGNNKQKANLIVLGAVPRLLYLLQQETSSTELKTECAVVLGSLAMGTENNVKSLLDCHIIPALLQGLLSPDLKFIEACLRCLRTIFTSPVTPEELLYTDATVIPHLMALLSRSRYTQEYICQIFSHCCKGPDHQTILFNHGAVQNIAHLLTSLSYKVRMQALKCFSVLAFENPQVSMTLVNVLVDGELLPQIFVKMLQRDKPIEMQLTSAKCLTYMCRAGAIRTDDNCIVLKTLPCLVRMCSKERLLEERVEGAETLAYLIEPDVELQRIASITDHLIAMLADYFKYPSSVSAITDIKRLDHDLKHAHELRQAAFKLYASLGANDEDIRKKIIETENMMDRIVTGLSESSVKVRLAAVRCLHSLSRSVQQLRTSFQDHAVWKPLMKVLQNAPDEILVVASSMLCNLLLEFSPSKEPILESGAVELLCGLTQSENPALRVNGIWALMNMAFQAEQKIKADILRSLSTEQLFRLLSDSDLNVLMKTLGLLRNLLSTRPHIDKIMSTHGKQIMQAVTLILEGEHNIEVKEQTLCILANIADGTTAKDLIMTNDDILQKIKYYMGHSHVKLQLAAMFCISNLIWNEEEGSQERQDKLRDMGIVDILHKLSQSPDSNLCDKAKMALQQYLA
Sequence of UniProt Q02252 (Q02252 whole entry, looked up): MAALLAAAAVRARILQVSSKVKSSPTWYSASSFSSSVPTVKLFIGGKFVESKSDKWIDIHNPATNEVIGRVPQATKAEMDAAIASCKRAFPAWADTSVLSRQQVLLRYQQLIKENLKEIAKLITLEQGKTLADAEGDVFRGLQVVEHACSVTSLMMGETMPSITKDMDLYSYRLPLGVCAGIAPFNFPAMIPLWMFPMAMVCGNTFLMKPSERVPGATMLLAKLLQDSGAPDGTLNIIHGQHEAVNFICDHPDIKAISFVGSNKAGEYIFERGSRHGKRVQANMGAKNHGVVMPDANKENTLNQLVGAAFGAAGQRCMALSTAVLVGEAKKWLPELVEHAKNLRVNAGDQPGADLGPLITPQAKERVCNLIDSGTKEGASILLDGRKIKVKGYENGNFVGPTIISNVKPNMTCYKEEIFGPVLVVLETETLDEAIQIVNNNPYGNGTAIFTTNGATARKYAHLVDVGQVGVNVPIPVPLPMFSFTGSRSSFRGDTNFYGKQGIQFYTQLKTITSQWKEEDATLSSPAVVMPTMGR
Sequence of UniProt P42331 (P42331 whole entry, looked up): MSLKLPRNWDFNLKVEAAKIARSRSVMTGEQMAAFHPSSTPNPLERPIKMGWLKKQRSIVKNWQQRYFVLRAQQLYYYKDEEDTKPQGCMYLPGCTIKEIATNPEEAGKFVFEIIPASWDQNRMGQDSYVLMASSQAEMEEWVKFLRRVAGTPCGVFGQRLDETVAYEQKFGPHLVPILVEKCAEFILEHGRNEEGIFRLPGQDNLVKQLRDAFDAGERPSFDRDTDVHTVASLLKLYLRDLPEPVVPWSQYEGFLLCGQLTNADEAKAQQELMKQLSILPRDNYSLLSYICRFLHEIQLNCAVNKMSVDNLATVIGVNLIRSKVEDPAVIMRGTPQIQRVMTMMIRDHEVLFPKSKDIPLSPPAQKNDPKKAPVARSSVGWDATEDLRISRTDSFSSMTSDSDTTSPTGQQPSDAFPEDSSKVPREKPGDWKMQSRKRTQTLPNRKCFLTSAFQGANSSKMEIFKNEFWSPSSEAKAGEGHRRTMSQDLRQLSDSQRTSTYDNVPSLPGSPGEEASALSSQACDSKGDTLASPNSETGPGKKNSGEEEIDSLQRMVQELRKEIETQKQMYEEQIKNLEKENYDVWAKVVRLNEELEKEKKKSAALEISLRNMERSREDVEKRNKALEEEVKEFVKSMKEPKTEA
Sequence of UniProt Q04771 (Q04771 whole entry, looked up): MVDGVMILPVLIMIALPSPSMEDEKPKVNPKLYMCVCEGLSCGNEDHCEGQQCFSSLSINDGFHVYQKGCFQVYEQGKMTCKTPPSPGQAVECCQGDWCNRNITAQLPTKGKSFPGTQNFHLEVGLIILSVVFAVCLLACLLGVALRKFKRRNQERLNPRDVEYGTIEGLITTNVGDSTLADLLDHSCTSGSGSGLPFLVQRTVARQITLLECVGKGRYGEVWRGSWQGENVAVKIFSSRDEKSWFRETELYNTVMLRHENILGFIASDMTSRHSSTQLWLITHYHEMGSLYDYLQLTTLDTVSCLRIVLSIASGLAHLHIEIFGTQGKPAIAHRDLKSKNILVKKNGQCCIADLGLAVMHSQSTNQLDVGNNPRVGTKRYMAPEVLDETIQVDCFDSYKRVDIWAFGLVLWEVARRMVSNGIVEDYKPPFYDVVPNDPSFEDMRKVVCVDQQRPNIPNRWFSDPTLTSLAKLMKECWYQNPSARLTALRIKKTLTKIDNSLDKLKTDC
Sequence of UniProt Q9UQB8 (Q9UQB8 whole entry, looked up): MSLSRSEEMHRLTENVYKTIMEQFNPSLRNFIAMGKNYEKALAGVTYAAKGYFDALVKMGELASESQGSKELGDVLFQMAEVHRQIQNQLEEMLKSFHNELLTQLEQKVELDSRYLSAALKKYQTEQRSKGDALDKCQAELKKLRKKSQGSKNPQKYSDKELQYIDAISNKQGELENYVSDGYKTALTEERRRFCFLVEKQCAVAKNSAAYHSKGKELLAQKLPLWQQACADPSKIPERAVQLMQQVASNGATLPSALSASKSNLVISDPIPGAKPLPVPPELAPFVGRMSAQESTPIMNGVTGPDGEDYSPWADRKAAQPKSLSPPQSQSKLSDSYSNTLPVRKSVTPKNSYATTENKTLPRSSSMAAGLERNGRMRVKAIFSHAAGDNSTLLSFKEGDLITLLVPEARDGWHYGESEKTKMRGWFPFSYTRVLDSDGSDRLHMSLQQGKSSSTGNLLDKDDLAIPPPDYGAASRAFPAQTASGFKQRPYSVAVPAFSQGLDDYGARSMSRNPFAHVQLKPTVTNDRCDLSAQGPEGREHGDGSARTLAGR
Sequence of UniProt P53367 (P53367 whole entry, looked up): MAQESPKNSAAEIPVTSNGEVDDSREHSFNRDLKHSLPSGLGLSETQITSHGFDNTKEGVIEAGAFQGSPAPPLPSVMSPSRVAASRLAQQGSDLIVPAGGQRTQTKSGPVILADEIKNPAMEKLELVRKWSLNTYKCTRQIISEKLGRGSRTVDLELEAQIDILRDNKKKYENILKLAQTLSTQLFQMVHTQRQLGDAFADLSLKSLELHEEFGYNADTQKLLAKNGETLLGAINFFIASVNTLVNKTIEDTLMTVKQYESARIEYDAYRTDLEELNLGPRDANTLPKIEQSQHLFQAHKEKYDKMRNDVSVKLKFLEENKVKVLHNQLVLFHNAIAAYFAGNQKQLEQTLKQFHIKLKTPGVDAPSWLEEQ
Sequence of UniProt Q9UNA0 (Q9UNA0 whole entry, looked up): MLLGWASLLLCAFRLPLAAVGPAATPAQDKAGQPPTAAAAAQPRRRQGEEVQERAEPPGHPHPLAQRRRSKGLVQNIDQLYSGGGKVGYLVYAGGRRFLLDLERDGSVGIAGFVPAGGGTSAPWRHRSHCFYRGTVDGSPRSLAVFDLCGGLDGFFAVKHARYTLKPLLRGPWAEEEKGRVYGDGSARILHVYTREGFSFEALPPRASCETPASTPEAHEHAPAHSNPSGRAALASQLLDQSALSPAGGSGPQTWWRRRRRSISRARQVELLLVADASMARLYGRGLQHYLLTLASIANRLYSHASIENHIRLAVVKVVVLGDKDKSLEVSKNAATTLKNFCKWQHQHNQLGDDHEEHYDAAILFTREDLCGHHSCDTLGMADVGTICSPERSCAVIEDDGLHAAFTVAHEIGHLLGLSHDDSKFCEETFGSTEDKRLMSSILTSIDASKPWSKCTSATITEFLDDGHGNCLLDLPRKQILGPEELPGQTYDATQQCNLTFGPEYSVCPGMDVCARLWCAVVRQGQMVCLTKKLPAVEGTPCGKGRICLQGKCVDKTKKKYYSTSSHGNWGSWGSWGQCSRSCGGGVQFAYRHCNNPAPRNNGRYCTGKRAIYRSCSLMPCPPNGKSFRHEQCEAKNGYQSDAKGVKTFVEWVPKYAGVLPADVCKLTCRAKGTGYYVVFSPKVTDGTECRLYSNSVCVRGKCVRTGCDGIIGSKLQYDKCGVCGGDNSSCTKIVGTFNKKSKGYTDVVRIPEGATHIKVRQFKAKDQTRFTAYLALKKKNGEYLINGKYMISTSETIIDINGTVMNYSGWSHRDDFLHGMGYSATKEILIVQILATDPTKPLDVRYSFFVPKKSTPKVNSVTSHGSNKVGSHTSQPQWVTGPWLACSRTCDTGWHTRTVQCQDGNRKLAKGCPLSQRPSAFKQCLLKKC
Sequence of UniProt P21283 (P21283 whole entry, looked up): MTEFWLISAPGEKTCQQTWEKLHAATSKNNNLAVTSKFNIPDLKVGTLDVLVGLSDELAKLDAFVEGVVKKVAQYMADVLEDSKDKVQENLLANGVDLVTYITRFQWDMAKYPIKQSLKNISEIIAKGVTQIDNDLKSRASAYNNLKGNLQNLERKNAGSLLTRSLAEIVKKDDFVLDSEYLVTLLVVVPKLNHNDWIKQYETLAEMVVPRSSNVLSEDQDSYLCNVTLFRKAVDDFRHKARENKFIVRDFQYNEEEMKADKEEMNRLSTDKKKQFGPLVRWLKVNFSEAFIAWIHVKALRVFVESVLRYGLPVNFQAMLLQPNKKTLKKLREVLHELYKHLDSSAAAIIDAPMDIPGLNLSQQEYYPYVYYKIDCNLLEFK

| Target | log2 fold change (erlotinib) | log2 fold change [1] | log2 fold change [2] | log2 fold change [3] | log2 fold change [4] | log2 fold change [5] | log2 fold change [6] | log2 fold change [7] | log2 fold change [8] | log2 fold change [9] | log2 fold change (IRAK-1-4 Inhibitor I) | log2 fold change (ibrutinib) | log2 fold change [10] | log2 fold change (ralimetinib) | log2 fold change [11] | log2 fold change [12] | log2 fold change [13] | log2 fold change (pinometostat) | log2 fold change [14] | log2 fold change [15] |
| --- | --- | --- | --- | --- | --- | --- | --- | --- | --- | --- | --- | --- | --- | --- | --- | --- | --- | --- | --- | --- |
| ASNS (UniProt P08243) | 0.006 | 0.004 | 0.053 | -0.015 | 0.012 | -0.011 | 0.034 | -0.008 | 0.002 | 0.02 | 0.046 | 0.015 | 0.006 | -0.033 | -0.029 | 0.017 | -0.003 | -0.034 | -0.007 | -0.007 |
| ACTBL2 (UniProt Q562R1) | -0.247 | -0.805 | 0.093 | 0.025 | -0.419 | -0.215 | 0.047 | 0.147 | – | – | – | 0 | -0.156 | 0.351 | 0.132 | 0.372 | 0.195 | – | 0.406 | – |
| ABCB6 (UniProt Q9NP58) | 0.017 | 0.045 | 0.029 | 0.037 | -0.003 | 0.069 | 0.087 | -0.056 | -0.057 | 0.023 | -0.018 | 0.003 | 0.021 | 0.051 | -0.073 | -0.489 (active) | -0.007 | 0.037 | -0.058 | 0.065 |
| ATP6V1C1 (UniProt P21283) | -0.103 | 0.02 | -0.135 | -0.021 | -0.011 | 0.046 | -0.244 | 0.045 | -0.067 | -0.227 | -0.102 | -0.041 | -0.074 | 0.036 | 0.039 | -0.008 | 0.052 | 0.068 | 0.032 | -0.037 |
| ATP6V1H (UniProt Q9UI12) | -0.055 | 0.015 | 0.034 | 0.035 | -0.008 | 0.045 | -0.131 | 0.024 | -0.051 | -0.097 | -0.011 | -0.033 | -0.065 | 0.007 | -0.014 | -0.241 (active) | 0.043 | -0.002 | -0.006 | 0.028 |
| ARHGAP25 isoform 4 (UniProt P42331) | 0.07 | 0.165 | 0.109 | -0.284 | 0.042 | -0.192 | – | -0.062 | 0.052 | -0.147 | – | -0.064 | -0.16 | – | -0.465 | -0.961 (active) | – | – | -0.418 | 0.066 |
| AKAP8 (UniProt O43823) | -0.056 | 0.032 | 0.074 | 0.039 | -0.028 | -0.004 | -0.039 | -0.068 | 0.015 | 0.018 | 0.058 | 0.002 | -0.205 | -0.018 | -0.097 | 0.019 | 0.054 | 0.003 | 0.056 | -0.113 |
| ARF4 (UniProt P18085) | -0.029 | 0.033 | 0.093 | -0.007 | 0.006 | -0.016 | 0.093 | 0.039 | -0.015 | -0.021 | 0.072 | 0.003 | -0.027 | -0.019 | -0.103 | 0.117 | -0.032 | -0.042 | -0.071 | 0.128 |
| ALDH6A1 (UniProt Q02252) | 0.067 | -0.02 | 0.061 | -0.144 | 0.074 | -0.043 | 0.038 | -0.038 | -0.03 | 0.043 | 0.004 | -0.023 | -0.041 | 0.019 | -0.155 | -0.068 | -0.002 | -0.01 | -0.004 | 0.018 |
| ACVR1 (UniProt Q04771) | -0.101 | -0.051 | 0.021 | 0.031 | -0.021 | – | – | 0.136 | -0.326 | 0.035 | – | – | 0.873 (active) | – | -0.158 | 0.06 | – | – | – | 0.127 |
| ANGEL1 (UniProt Q9UNK9) | – | – | – | – | – | 0.161 | -0.107 | – | -0.149 | 0.092 | -0.042 | 0.062 | – | 0.332 | – | – | 0.207 | -0.019 | – | 0.074 |
| AP2M1 (UniProt C9JTK4) | – | -0.114 | 0.036 | – | 0.322 | 0.172 | – | -0.12 | 0.084 | -0.065 | 0.056 | -0.044 | 0.049 | – | 0.005 | – | – | 0.03 | 0.085 | 0.001 |
| ATXN3 isoform 1 (UniProt P54252) | 0.082 | 0.107 | – | 0.038 | -0.042 | 0.082 | -0.038 | -0.115 | -0.073 | -0.002 | -0.031 | 0.028 | 0.065 | 0.018 | – | -0.314 | 0.234 | 0.021 | 0.018 | 0.016 |
| ADD1 isoform 4 (UniProt P35611) | – | – | 0.169 | – | – | -0.019 | – | – | – | – | -0.21 | 0.029 | – | – | -0.117 | – | – | 0.122 | – | – |
| ADAMTS5 (UniProt Q9UNA0) | 0.186 | -0.518 (active) | – | -0.124 | 0.171 | 0.012 | 0.072 | 0.043 | -0.06 | 0.113 | 0.064 | 0.127 | 0.036 | 0.141 | – | 0.088 | -0.009 | -0.03 | -0.015 | 0.025 |
| BAP18 isoform 3 (UniProt Q8IXM2) | 0.02 | – | – | -0.146 | – | – | – | – | -0.039 | -0.015 | – | – | – | – | – | 0.074 | – | – | – | -0.183 |
| ATP6V0A1 (UniProt Q93050) | – | – | – | – | – | 0.187 | – | – | – | – | – | 0.047 | – | – | – | – | – | – | – | – |
| ARMC8 isoform 6 (UniProt Q8IUR7) | -0.145 | 0.081 | – | -0.168 | -0.075 | 0.078 | – | -0.067 | – | – | – | 0.016 | 0.038 | – | – | 0.053 | – | – | -0.024 | – |
| ARFIP1 isoform 2 (UniProt P53367) | 0.106 | – | -0.064 | -0.051 | – | -0.06 | – | – | – | – | -0.051 | -0.055 | – | – | -0.186 | -0.048 | – | 0.043 | 0.029 | – |
| BRD2 isoform 2 (UniProt P25440) | -0.552 | – | – | 0.204 | -0.073 | 0.367 | – | 0.137 | -0.08 | -0.002 | 0.091 | -0.164 | -0.63 | – | – | 0.042 | – | 0.038 | – | -0.117 |
| ANK2 (UniProt Q01484) | -0.089 | -0.173 | – | -0.028 | 0.325 | -0.059 | 0.011 | -0.031 | -0.126 | -0.131 | -0.069 | -0.024 | -0.058 | -0.029 | – | -0.178 | 0.08 | 0.062 | 0.071 | 0.423 (active) |
| BAIAP2 isoform 4 (UniProt Q9UQB8) | – | – | – | – | – | – | – | – | -0.16 | -0.048 | – | – | – | – | – | – | – | – | – | 0.053 |
